Assay outcomes deposited in PubChem by Broad Institute.
Rows were chosen to be rich in hits. Some 6.8% of all compounds tested hit in one or more screens of this group.
T cruzi growth-1 = inhibitors of T. cruzi proliferation; T. cruzi beta-gal in NIH3T3, GalScreen luminescence, 90 h; inhibition, % at 8.34 µM; 5.9% of 77,000 active;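 active = mean inhibition above about 93%, with at least 55% of replicates each passing it, limit read from the data, passing the limit was not always enough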
Pf Dd2 growth = inhibitors of Plasmodium falciparum Dd2 growth. 2.3% of 94,000 active. P. falciparum Dd2 growth, SYBR Green, 72 h; stronger effect = lower value. activity change, % at 10 µM; in the data active = activity change below about -80%
C diff HTS = blocks growth of Clostridium difficile. Clostridium difficile clinical isolate growth, OD600, 24 h; stronger effect = lower value. growth activity, negative = inhibition, % at 16 µg/mL (by protocol). 0.25% of 86,000 active. AID 1259249;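 active = mean growth activity at or below -80% and every replicate also at or below -80%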;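 note: 0% = DMSO wells and -100% = levofloxacin 16 µg/mL wells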
T cruzi growth-2 = blocks T. cruzi growth in NIH3T3 host cells | 72% of 5,600 active | shares compounds with T cruzi growth-1 | T. cruzi beta-gal in NIH3T3, GalScreen luminescence, 90 h | inhibition, % at 8.35 µM;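 active = mean replicate inhibition above about 95% and at least 55% of replicates individually reaching it, limit read from the data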
T cruzi growth-3 = blocks T. cruzi growth in NIH3T3 host cells; shares compounds with T cruzi growth-1; inhibition, % at 2.09 µM; T. cruzi beta-gal in NIH3T3, GalScreen luminescence, 90 h; AID 651740; 21% of 5,600 active;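 active = mean inhibition above about 95%, with at least 55% of replicates also reaching it, limit read from the data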;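 note: plate controls were neutral control median for no effect and positive control median for full effect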
3T3 cytotox = cytotoxicity in mouse NIH/3T3 fibroblasts | cytotoxicity (signal decrease), % at 8.35 µM | 14% of 5,600 active | NIH/3T3 viability, CellTiter-Glo ATP luminescence, 90 h | shares compounds with T cruzi growth-1;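 active = mean signal decrease across replicates above about 35% based on untreated-well scatter, with enough replicates individually passing, limit read from the data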;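 note: 0% = median of neutral control wells and 100% = median of positive control wells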
NIH3T3 tox 2 = NIH/3T3 (mouse) viability loss. NIH/3T3 viability, CellTiter-Glo ATP luminescence, 90 h. AID 651744. inhibition, % at 24.9 µM. shares compounds with T cruzi growth-1. 56% of 5,600 active;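 active = mean loss of cell viability signal at or above a set limit, and enough replicates individually reaching it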;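 note: 0% = median of neutral control wells and 100% = median of positive control wells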
* marks the source's active call; other numbers are inactive results; ? = inconclusive; · = no result shown.

SMILES	T cruzi growth-1	Pf Dd2 growth	C diff HTS	T cruzi growth-2	T cruzi growth-3	3T3 cytotox	NIH3T3 tox 2
COc1ccccc1CNC(=O)C[C@H]1CC[C@H]2[C@@H](COC[C@@H](O)CN2Cc2cccc(-c3ccncc3)c2)O1	113*	·	-5	82	82	6	31*
Cc1ccc(S(=O)(=O)Nc2ccc3c(c2)C(=O)N([C@H](C)CO)C[C@@H](C)[C@H](CN(C)C(=O)Nc2ccc(C(F)(F)F)cc2)OCCCC[C@@H](C)O3)cc1	77	-31	1	·	·	·	·
C[C@H]1CN([C@@H](C)CO)C(=O)c2cc(C3=CCCCC3)cnc2O[C@@H]1CN(C)Cc1ccccc1C(=O)O	108*	-7	-5	23	6	9	-24
C[C@@H]1CN([C@@H](C)CO)S(=O)(=O)c2ccc(-c3ccncc3)cc2O[C@@H]1CN(C)Cc1ccc(Oc2ccccc2)cc1	?	-84*	5	99*	108*	74*	74*
C[C@@H]1CCCCO[C@@H](CN(C)Cc2ccccc2)[C@@H](C)CN([C@H](C)CO)C(=O)c2cc(NC(=O)c3ccccc3)ccc2O1	44	-11	8	·	·	·	·
COc1cccc(S(=O)(=O)N(C)C[C@H]2Oc3ncc(C#CCC(C)C)cc3C(=O)N([C@H](C)CO)C[C@@H]2C)c1	102*	-63	0	106*	79	11	60*
Cc1ccc(S(=O)(=O)Nc2ccc3c(c2)C(=O)N([C@H](C)CO)C[C@H](C)[C@H](CN(C)S(=O)(=O)c2cccs2)O3)cc1	-62	-39	-13	·	·	·	·
COc1cccc(S(=O)(=O)N(C)C[C@@H]2Oc3ncc(C#CCC(C)C)cc3C(=O)N([C@@H](C)CO)C[C@H]2C)c1	111*	-54	1	107*	85	-1	77*
C[C@@H]1CCCCO[C@@H](CN(C)Cc2ccccc2)[C@H](C)CN([C@H](C)CO)C(=O)c2cc(NC(=O)Cc3ccccc3)ccc2O1	·	-66	-1	·	·	·	·
C[C@@H]1CN([C@@H](C)CO)C(=O)c2cc(NS(=O)(=O)c3ccccc3)ccc2O[C@@H]1CN(C)Cc1ccc(C(F)(F)F)cc1	73	19	3	·	·	·	·
CC(C)C#Cc1ccc2c(c1)O[C@H](CN(C)C(=O)c1cccc(F)c1)[C@H](C)CN([C@H](C)CO)S2(=O)=O	111*	-53	16	104*	52	22	39*
C[C@H]1CN([C@@H](C)CO)C(=O)c2c(c3ccccc3n2C)-c2ccccc2CO[C@H]1CN(C)Cc1cccc2c1OCCCO2	·	-15	23	·	·	·	·
CC(=O)N(C)C[C@H]1Oc2cc(C#Cc3ccccn3)ccc2S(=O)(=O)N([C@H](C)CO)C[C@@H]1C	-5	24	-2	·	·	·	·
C[C@@H]1CCCCO[C@H](CN(C)C(=O)c2ccccc2)[C@H](C)CN([C@@H](C)CO)C(=O)c2cc(NC(=O)Nc3ccc(C(F)(F)F)cc3)ccc2O1	?	-61	0	101*	112*	20	48*
OC[C@H]1[C@H](c2ccc(/C=C/c3ccccc3)cc2)[C@@H]2CN(Cc3cccnc3)CCCCN12	104*	-71	12	108*	65	0	104*
Cc1noc(C)c1NC(=O)Nc1cccc2c1O[C@H](CN(C)S(C)(=O)=O)[C@@H](C)CN([C@@H](C)CO)C2=O	-13	14	2	·	·	·	·
C[C@@H]1CCCCO[C@@H](CN(C)C(=O)c2ccccc2)[C@H](C)CN([C@H](C)CO)C(=O)c2cc(NC(=O)Nc3ccccc3)ccc2O1	·	-51	·	·	·	·	·
CC(=O)N(C)C[C@H]1Oc2cc(C#CCC3CCCC3)ccc2S(=O)(=O)N([C@H](C)CO)C[C@H]1C	34	-25	8	·	·	·	·
COc1ccc(S(=O)(=O)N(C)C[C@@H]2Oc3ccc(NC(=O)Nc4cccc5ccccc45)cc3CC(=O)N([C@H](C)CO)C[C@@H]2C)cc1	20	-49	11	·	·	·	·
C[C@@H]1CN([C@@H](C)CO)C(=O)c2cc(NS(=O)(=O)c3ccc(Cl)cc3)ccc2O[C@@H](C)CCCCO[C@H]1CN(C)S(=O)(=O)c1ccccc1	120*	-22	-4	108*	53	11	4
CC(=O)N(C)C[C@H]1Oc2cc(C#Cc3ccccc3)ccc2S(=O)(=O)N([C@H](C)CO)C[C@H]1C	15	-16	-3	·	·	·	·
C[C@@H]1CCCCO[C@H](CN(C)C(=O)CCC(F)(F)F)[C@@H](C)CN([C@@H](C)CO)C(=O)c2cc(NC(=O)Cc3ccccc3)ccc2O1	81	·	-9	·	·	·	·
C[C@H]1CN([C@@H](C)CO)C(=O)c2cc(NS(=O)(=O)c3cccs3)ccc2O[C@H]1CN(C)Cc1ccc(-c2ccccc2)cc1	?	8	16	85	-7	7	55*
C[C@H]1CN([C@@H](C)CO)C(=O)c2cccc(NC(=O)CCCCCC(=O)Nc3ccccc3N)c2O[C@H]1CN(C)C(=O)Nc1ccc(F)cc1	·	-59	-2	·	·	·	·
Cc1ccccc1NC(=O)Nc1ccc2c(c1)C(=O)N(C)[C@@H]1CC[C@@H](CC(=O)O)O[C@H]1CO2	24	16	1	·	·	·	·
SMILES	T cruzi growth-1	Pf Dd2 growth	C diff HTS	T cruzi growth-2	T cruzi growth-3	3T3 cytotox	NIH3T3 tox 2
CN(C)C(=O)C[C@H]1C[C@@H]2c3cc(NS(=O)(=O)c4ccc(F)cc4)ccc3O[C@@H]2[C@@H](CO)O1	12	-58	-1	·	·	·	·
CC(=O)N(C)C[C@@H]1Oc2ncc(/C=C/c3ccccc3)cc2C(=O)N([C@H](C)CO)C[C@H]1C	13	0	-1	·	·	·	·
COc1ccc(C#Cc2ccc([C@@H]3[C@H](CO)N4CCCCN(S(=O)(=O)c5ccccc5)C[C@@H]34)cc2)cc1	102	-67	-7	·	·	·	·
C[C@@H]1CN([C@H](C)CO)S(=O)(=O)c2ccc(-c3ccccc3F)cc2O[C@H]1CN(C)Cc1cccnc1	95	-51	1	·	·	·	·
O=C(C1CCCC1)N1CC(=O)N2[C@H](CO)[C@H](c3ccc(C#Cc4cccc(F)c4)cc3)[C@@H]2C1	·	-47	58	·	·	·	·
C[C@H]1CN([C@@H](C)CO)C(=O)Cc2cc(NC(=O)c3ccncc3)ccc2O[C@H]1CN(C)Cc1ccc(C(=O)Nc2ccccc2N)cc1	78	-45	-4	·	·	·	·
Cc1ccc(S(=O)(=O)N2C[C@@H](O)COC[C@@H]3O[C@@H](CC(=O)NCc4ccc(Cl)c(Cl)c4)CC[C@H]32)cc1	92	-2	·	·	·	·	·
C[C@H]1CCCCO[C@H](CN(C)S(=O)(=O)c2cccs2)[C@@H](C)CN([C@@H](C)CO)C(=O)c2cc(NS(=O)(=O)c3ccc(Cl)cc3)ccc2O1	103*	-58	4	106*	77	-27	-14
